# An excerpt weighted towards active compounds, which were near 28% of everything screened.
# CYP2C19 activ: cytochrome P450 2C19 (human) activation. activation factor at 5 µM. 96,000 tested, under 10 active. P33261. recombinant CYP2C19, luciferin-H EGE luminescence; active compounds read high; 0 = fully inhibited enzyme, 1 = untreated enzyme;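 active means activation factor of at least 2 at 5 µM in the primary screen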;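 further: 0 = wells with 2.5 mM tranylcypromine and 1 = vehicle-only wells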
# Target sequence (P33261 whole entry, looked up): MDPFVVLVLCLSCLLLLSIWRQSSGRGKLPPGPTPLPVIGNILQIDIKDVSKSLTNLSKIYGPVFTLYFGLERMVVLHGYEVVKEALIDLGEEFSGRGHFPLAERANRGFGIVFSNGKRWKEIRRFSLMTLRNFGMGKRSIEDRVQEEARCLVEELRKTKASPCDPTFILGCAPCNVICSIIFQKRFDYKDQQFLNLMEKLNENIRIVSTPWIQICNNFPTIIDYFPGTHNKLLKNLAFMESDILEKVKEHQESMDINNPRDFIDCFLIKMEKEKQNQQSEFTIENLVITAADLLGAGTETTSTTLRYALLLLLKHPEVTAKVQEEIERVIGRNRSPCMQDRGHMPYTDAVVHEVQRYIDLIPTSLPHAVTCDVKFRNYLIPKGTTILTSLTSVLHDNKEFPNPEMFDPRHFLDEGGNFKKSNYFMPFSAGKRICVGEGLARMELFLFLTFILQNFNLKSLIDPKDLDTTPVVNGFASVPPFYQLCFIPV
# PLK1 PBD inh: Plk1 (human) PBD binding inhibition; P53350; Plk1 PBD phosphopeptide binding, fluorescence polarization; inhibition, %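 (tested at about 20 µM)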; hit rate 0.13% among 97,000; in the data active means inhibition above about 34%, passing the limit was not always enough
# CYP2C19 inh: human CYP2C19 inhibition. CYP2C19 Supersomes, luciferin-H EGE luminescence, 30 min. inhibition, % at 5 µM. hit rate 21% among 96,000. P33261. AID 778;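 active means CYP2C19 inhibition above a set limit at 5 µM in the primary screen, cut at about 50% in these data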;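 further: plate controls were negative control wells for no effect and 2.5 mM tranylcypromine positive control for full effect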
# PLK1 kinase inh: inhibitors of human PLK1 kinase. inhibition, % at 10 µM. AID 619. recombinant PLK1 kinase, TR-FRET peptide phosphorylation. hit rate 0.53% among 97,000. P53350;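 active means inhibition of 50% or more in the single-concentration screen; inactive means inhibition below 50%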;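 further: 0% = DMSO max control and 100% = H-89 dihydrochloride min control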
# CYP2C9 act: CYP2C9 (human) activation; recombinant CYP2C9, luciferin-H conversion, luminescence; active compounds read high; factor 1 = untreated enzyme, 0 = blocked; P11712; hit rate 1.4% among 96,000; activation factor at 5 µM;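 active means activation factor of 2 or more for CYP2C9 at a 5 µM dose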;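 further: 0 = sulfaphenazole-blocked wells and 1 = vehicle-only wells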
# CYP2C9 inh: human CYP2C9 inhibition; P11712; CYP2C9 Supersomes, luciferin-H conversion, luminescence; inhibition, % at 5 µM; hit rate 20% among 96,000;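 active means blocking of liver enzyme CYP2C9 beyond about 50% at 5 µM, limit read from the data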
# * marks the source's active call; other numbers are inactive results; x = no result given.
SMILES,CYP2C19 activ,PLK1 PBD inh,CYP2C19 inh,PLK1 kinase inh,CYP2C9 act,CYP2C9 inh
CCCc1ccc(/C=C2\C(=O)c3ccccc3C(O)=C2C(=O)OCC)cc1,0.2,-20,78*,-35,0.1,92*
COc1ccc(OCCOC(=O)Nc2ccccc2)cc1,0.2,5,82*,-10,0.6,45
O=[n+]1c2c(n([O-])c3ccccc31)CCCC2,1,14,0,1,0.8,23
CCOC(=O)N1CCC(NS(=O)(=O)c2ccc3c(c2)CCN3C(C)=O)CC1,1,3,4,-41,0.7,28
Cc1ccc(C(=O)CSc2ncnc3sc4c(c23)CCC(C)C4)cc1 (stereo not given),x,-11,x,-28,x,x
O=C(Nc1ccccc1)c1ccc(S(=O)(=O)N2CCOCC2)cc1,0.9,0,7,2,0.9,13
COc1ccc(NC(=O)CSc2nccc(C)n2)cc1,0.5,0,51*,-12,1,-4
COC(=O)CSc1nc(-c2ccc(C)cc2)c2c(c1C#N)CCCC2,0.5,-30,45,-27,0.4,55*
COc1ccccc1NC(=O)CSc1nnc(C2CCCCC2)o1,0.4,25,56*,-14,0.6,44
CCOC(=O)C1=C(c2ccccc2)Nc2ncnn2C1c1cccc(OC)c1OC (stereo not given),0.6,2,44,-12,0.6,40
COc1cccc(CNC(=O)C2CCCN(c3nn4c(=O)cc(C)nc4s3)C2)c1OC (stereo not given),0.6,-22,37,-13,0.9,10
Cc1cccc(C)c1OCC(=O)N=Nc1c(O)[nH]c2ccc(Br)cc12,0.7,-21,33,-2,0.1,88*
CCC1(c2ccccc2)NC(=O)N(CC(=O)Nc2ccc3c(c2)OCO3)C1=O (stereo not given),1,31,-3,-2,0.8,20
Cc1ccc(S(=O)(=O)c2c(C)cc(C)nc2Cl)c(C)c1,0,-42,100*,-11,1.8,-85
O=C(/C=C/c1cccs1)NC(=S)NNC(=O)Cc1cccs1,x,18,x,-10,x,x
Cc1ccc(CN2C(=O)c3ccccc3C2C(=O)NCc2cccnc2)cc1 (stereo not given),0.3,14,71*,-12,0.5,51*
CC1(C)C(N(O)C(=O)Nc2ccccc2)N(c2cccc(Cl)c2)C(=O)N1O (stereo not given),0.9,11,12,-1,0.3,73*
COc1ccc(-c2c(NC(=O)c3ccco3)n(C)c3ccccc3c2=O)cc1,1.1,20,-6,-8,1.2,-21
O=C(CSc1nc(-c2ccncc2)nn1CC(=O)N1CCCCC1)NC1CCCC1,0.4,-8,64*,-12,0.2,79*
CCC(c1nnnn1CCc1ccccc1)N1CCN(c2ccc(OC)cc2)CC1 (stereo not given),0.7,-47,30,-10,0.8,25
CCOC(=O)N1CCN(C(=O)CSc2nc(-c3cccc(C)c3)ns2)CC1,0.5,19,49,-4,0.3,69*
NC(=O)c1ccsc1NC(=O)COC(=O)Cc1cccc2ccccc12,0,-7,97*,-10,1.6,-58
COc1ccccc1OCCSc1nnnn1C1CCCCC1,x,5,x,-10,x,x
Cc1ccccc1Nc1nc(-c2sc(NC(=O)c3ccc([N+](=O)[O-])cc3)nc2C)cs1,0.5,4,52*,-13,0.6,44
CCCOc1ccc(C(=O)NC(=S)Nc2nc(C)c(C(=O)N(C)C)s2)cc1,0.4,6,63*,-8,0.6,43
SMILES,CYP2C19 activ,PLK1 PBD inh,CYP2C19 inh,PLK1 kinase inh,CYP2C9 act,CYP2C9 inh
Cc1ccc(NC(=S)NC(NC(=O)C(C)(C)C)C(Cl)(Cl)Cl)c(C)c1 (stereo not given),0.6,-41,40,-5,0.1,90*
COCCSc1nnc(NC(=O)C(C)(C)C)s1,0.8,16,19,-8,1,4
CCc1cccc2c(C(=O)CSc3nnc(-c4ccoc4C)n3C)c[nH]c12,0.3,-13,65*,-10,0.5,53*
CC(C)NC1CS(=O)(=O)CC1O (stereo not given),1,-9,-5,-8,1.1,-5
Cc1occc1-c1nc(-c2ccncc2)no1,0,-8,98*,39,0.3,68*
Cc1cc(C)cc(OCC(=O)Nc2cccc(C(=O)O)c2)c1,1,26,-4,5,0.9,8

# Compound activity as filed in PubChem BioAssay.
